Sfp inh = inhibitors of Bacillus subtilis Sfp phosphopantetheinyl transferase; Q9F4F7; Biochemical Sfp PPTase activity, qHTS; Potency, µM, for the others: largest response in the series, negative = inhibition, most hits filed as inhibitors; actives 3.5% (n = 310,000); AID 1490;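 further: the enzyme is Sfp with the accession as filed and its product quenches rhodamine fluorescence; 0% = enzyme reaction without inhibitor and -100% = no enzyme wells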
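Fluorescence-quenching assay: 15 nM Sfp-PPTase preincubated 15 min at room temperature with compound, then 5 uM rhodamine-CoA and 12.5 uM BHQ-2-labelled YbbR peptide added. Fluorescence (ex 525/em 598 nm) read at start and after 30 min; difference gives rate.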
BAZ2B block = inhibitors of human BAZ2B bromodomain; actives 4.4% (n = 360,000); Q9UIF8; AID 504333; Potency, µM (series often up to 114 µM), for inactives: at the top dose activity change, negative = inhibition, usual class: inhibitors; AlphaScreen BAZ2B-H3K14Ac peptide displacement; further: on the % scale 0 is the no-effect control and ±100 the full control effect; nearly all actives have a fitted effect of over 60% in size
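BAZ2B 50 nM plus b-H3(5-23)K14Ac 50 nM, PBS pH 7.4/0.01% Tween-20, 30 min RT; compound added (max 110 uM), 30 min RT; streptavidin donor/Ni-chelate acceptor beads 10 ug/mL final, 20 min dark; AlphaScreen read.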
JMJD2A Tudor inh = JMJD2A Tudor domain (human) inhibition. O75164. AlphaScreen JMJD2A-Tudor / H3K4me3 peptide binding. Potency, µM (series often up to 114 µM), without a hit: at the highest dose activity change, negative = inhibition, hits mostly inhibitors. actives 4.4% (n = 390,000); further: on the % scale 0 is the no-effect control and ±100 the full control effect; nearly all actives have a fitted effect of over 50% in size
Target sequence (O75164 whole entry, looked up, the tested form may be a part): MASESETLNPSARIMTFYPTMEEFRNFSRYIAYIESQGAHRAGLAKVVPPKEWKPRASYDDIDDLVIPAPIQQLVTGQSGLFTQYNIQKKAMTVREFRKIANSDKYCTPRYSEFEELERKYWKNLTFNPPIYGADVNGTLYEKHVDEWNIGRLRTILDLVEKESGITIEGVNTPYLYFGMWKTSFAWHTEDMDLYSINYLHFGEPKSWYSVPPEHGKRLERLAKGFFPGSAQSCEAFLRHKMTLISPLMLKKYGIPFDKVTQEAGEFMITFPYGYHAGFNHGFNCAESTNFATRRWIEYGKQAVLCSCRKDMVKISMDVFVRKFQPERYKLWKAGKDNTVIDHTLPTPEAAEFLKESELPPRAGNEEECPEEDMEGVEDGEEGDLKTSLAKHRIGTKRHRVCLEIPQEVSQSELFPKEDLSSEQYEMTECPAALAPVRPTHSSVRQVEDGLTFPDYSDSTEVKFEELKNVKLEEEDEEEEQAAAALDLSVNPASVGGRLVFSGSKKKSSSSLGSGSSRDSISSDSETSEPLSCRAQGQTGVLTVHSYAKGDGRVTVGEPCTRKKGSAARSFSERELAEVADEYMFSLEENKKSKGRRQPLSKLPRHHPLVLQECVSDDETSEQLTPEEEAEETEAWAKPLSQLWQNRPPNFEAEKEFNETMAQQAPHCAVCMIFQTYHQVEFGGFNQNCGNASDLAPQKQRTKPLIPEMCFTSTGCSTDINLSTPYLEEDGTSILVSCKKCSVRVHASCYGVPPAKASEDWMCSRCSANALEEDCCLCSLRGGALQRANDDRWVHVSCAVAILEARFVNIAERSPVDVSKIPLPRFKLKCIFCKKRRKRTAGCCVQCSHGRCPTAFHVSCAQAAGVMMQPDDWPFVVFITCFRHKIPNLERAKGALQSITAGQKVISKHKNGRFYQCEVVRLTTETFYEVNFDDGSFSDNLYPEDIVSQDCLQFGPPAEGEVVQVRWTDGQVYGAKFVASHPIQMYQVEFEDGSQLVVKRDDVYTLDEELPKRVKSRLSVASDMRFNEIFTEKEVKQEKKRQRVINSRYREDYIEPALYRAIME
G9a inh = inhibitors of human histone lysine methyltransferase G9a; Q96KQ7; Potency, µM (top dose mostly 102 µM), without a hit: at the top dose activity, negative = inhibition, most hits filed as inhibitors; AID 504332; G9a H3K9 monomethylation, AlphaScreen, 2 h; actives 8.8% (n = 350,000); further: on the % scale 0 is the no-effect control and ±100 the full control effect; nearly all actives have a fitted effect of over 75% in size
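Methyltransferase reactions run at room temperature for 2 h (20 nM enzyme, 500 nM biotin-H3K9 peptide, 20 uM SAM) after a 15 min compound preincubation; product detected by AlphaScreen beads and anti-H3K9me1 antibody.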
L3MBTL1 block = inhibitors of human L3MBTL1; actives 0.66% (n = 230,000); AlphaScreen L3MBTL1–H3K9me1 peptide binding; Potency, µM (series often up to 57.1 µM), for the others: top-dose activity, negative = inhibition, usual class: inhibitors; Q9Y468; further: on the % scale 0 is the no-effect control and ±100 the full control effect; nearly all actives have a fitted effect of over 60% in size
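Read-out is AlphaScreen signal from streptavidin donor and nickel chelate acceptor beads (10 ug/mL final each) bridging L3MBTL1 (50 nM) and biotinylated K9-monomethylated H3(1-15) peptide (75 nM), after 30 min compound exposure at room temperature.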
HP1b chromo inh = inhibitors of HP1-beta chromodomain binding to methylated histone tails. P83916. AlphaScreen HP1-beta / biotin-H3K9me3 peptide binding. Potency, µM (highest dose often 114 µM), for the others: at the highest dose activity change, negative = inhibition, most hits filed as inhibitors. actives 0.56% (n = 390,000). AID 540317; further: nearly all actives have a fitted effect of over 70% in size
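AlphaScreen: HP1-beta (50 nM) preformed 30 min with biotin-H3(1-18)K9me3 peptide (50 nM) in PBS pH 7.4, 0.01% Tween-20. Compound added for 30 min at RT, then streptavidin donor/nickel chelate acceptor beads (10 ug/mL) for 30 min.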
* marks the source's active call; other numbers are inactive results; u = inconclusive; x = not tested or not shown; ! = a repeat was not active; [ ] = dose if it differs, or a comment. In the library only some 12% were active in any assay of this set; here they are far more common. The call rests on the fitted dose curve; in most records, active means well fitted curve in the direction sought with a large enough effect; inconclusive means small, poorly fitted or top-dose-only effect, or another doubt; inactive means no such curve, though single readings can be large; an effect the other way counts as inactive or inconclusive. Potency means the concentration at half of the fitted maximal effect.

SMILES	Sfp inh	BAZ2B block	JMJD2A Tudor inh	G9a inh	L3MBTL1 block	HP1b chromo inh
COc1ccccc1/C=C/c1nc(S(=O)(=O)c2ccccc2)c(N(C)C)o1	-22.3%	70.8µM*	u	35.5µM*	x	69.3%
O=C(NC1CCCCCC1)C(=S)NCCc1ccccc1	14.1µM*	-10.7%	19.2%	x	16.3%	4.4%
C#CCOCCOCCOCCNc1nc(N2CCN(C(=O)CCCCCCCCCCNC(=O)[C@@H](CCSC)n3cc(CCO)nn3)CC2)nc(N2CCN(C(=O)CCCCCCCCCCNC(=O)[C@H]([C@@H](C)CC)n3cc(CCCCN=C(N)N)nn3)CC2)n1	x	50.1µM*	39.8µM*	1.5%[2.33 µM]	-12.1%	u
Cc1cccc(CN2CCN(c3ncccn3)CC2)c1	u	u	2.82µM*	x	2.1%	u
CCNC(=O)NC(=O)COC(=O)c1ccccc1SCC(=O)NC(=O)NCC	u	-2.1%	u	44.7µM*	-8.7%	u
CCCCN1CCc2nc(N3CCN(C)CC3)ncc2C1	x	-35.4%	-7.9%	u	x	45.7%
CCOc1ccccc1CN1CCc2nc(N3CCN(c4ccccc4F)CC3)ncc2C1	x	56.2µM*	79.4µM*	u	x	-5.2%
CC(=O)N1CCN(S(=O)(=O)c2cccc(C(=O)Nc3ccc4c(c3)CCC4)c2)CC1	4.6%	17.5%	-20.3%	28.2µM*	43.1%	27.6%
Cc1ccc(-n2nc3ccc(N)cc3n2)cc1Cl	6.7%	u	4.0%	44.7µM*	x	30.2%
Cc1ccc(S(=O)(=O)/N=C(/Sc2ccccc2C(=O)O)c2ccccc2)cc1	79.4µM*	-22.2%	-22.5%	x	x	22.4µM*!
CCCCN(Cc1ccco1)C(=O)C1CCCN(c2ncnc3c2nc2n3CCCCC2)C1 (configuration not stated)	-4.7%	u	u	79.4µM*	x	36.8%
COc1ccc(-c2nnc(SCc3ccc(C(=O)O)cc3)n2C)cc1OC	19.0%	-1.7%[0.457 µM]	-1.0%	44.2%[59 µM]	-0.6%	40.5%
CN=C1S/C(=C\c2ccc(N3CCOCC3)c(F)c2)C(=O)N1C	20.6%	3.3%	3.4%	-4.8%	x	32.0%
Cc1oc(-c2cccc(Br)c2)[n+]([O-])c1C	-16.5%	-9.4%	-27.2%	2.1%	x	16.0%
Brc1cccc(OCCN2CCc3ccccc3C2)c1	-1.8%	-3.3%	14.4%	x	34.6%	81.6%
CCN(CC(=O)Nc1c(F)cccc1F)C(=O)c1cccc(S(=O)(=O)NCc2ccccc2)c1	x	-5.7%	-10.3%	-32.2%	-1.6%	-5.6%
CC(=O)Nc1ccc(SCCN2CCN(C)CCC2=O)cc1	-2.5%	x	-13.8%	x	x	34.3%
S=c1nc(-c2ccco2)[nH][nH]1	28.2µM*	u	7.08µM*	1.78µM*	x	u
Nc1nonc1-n1nnc(C(=O)N/N=C/c2ccc(Cl)cc2Cl)c1CN1CCCCC1	22.0%	-4.7%	-6.4%	35.5µM*	x	53.0%
CC(C)(C)C(=O)[C@H]1[C@H](c2ccccc2)[C@@]2(N=C(c3ccccc3)OC2=O)C2c3ccccc3C=NN21 (some centres not stated)	2.9%	-3.3%[57.1 µM]	u	79.4µM*	-3.1%	-4.8%
O=c1oc2ccc3ccccc3c2cc1-c1nnc(Nc2cccc(F)c2)s1	x	1.0%	-2.3%	5.5%[59 µM]	x	20.4%
CCCCCSc1nc2c(c(=O)[nH]c(=O)n2C)n1C(C)C	-6.5%	8.4%	-8.5%	39.8µM*	u	8.9%
Cc1cc(C(=O)N2CCCC(Nc3ccc(F)cc3)C2)c(C)o1 (configuration not stated)	1.4%	u	-17.0%	x	x	-9.2%
CCc1nc2ccccc2c(C(=O)Nc2ccc(F)cc2)c1C	9.5%	-17.4%	-2.0%	25.9%	-0.4%	17.8%
COc1cccc(CNC(=O)c2ccc3c(c2)nc2n3CCCCC2)c1OC	x	7.5%	-16.2%	37.0%[59 µM]	x	15.1%[57 µM]
SMILES	Sfp inh	BAZ2B block	JMJD2A Tudor inh	G9a inh	L3MBTL1 block	HP1b chromo inh
CC1=NN(c2ccc(C)c(C)c2)C(=O)/C1=C\C=C\c1ccc([N+](=O)[O-])o1	1.2%	u	u	u	u	u
O=C(NCCCn1ccnc1)C(=O)NCC(c1cccnc1)N1CCN(c2ccccc2)CC1 (configuration not stated)	6.4%	50.1µM*	56.2µM*	u	-10.6%	10.8%
CN(C)c1ncc2nc(-c3cn(C)c4ccccc34)c(=O)n(C[C@H]3CCCO3)c2n1	17.4%	x	x	1.1%[0.501 µM]	x	x
CCCc1cc(=O)n2[nH]c(-c3ccc(OC)cc3)nc2n1	17.4%	-2.2%	6.6%	-10.4%	x	42.8%
Cc1cc(C)c2cc(CN(Cc3ccc4c(c3)OCO4)Cc3nnnn3Cc3ccco3)c(=O)[nH]c2c1	14.1µM*	-7.3%	-34.9%	-8.2%[12.7 µM]	-4.4%[11.4 µM]	0.3%
Cc1ccc(C(=O)COC(=O)CCN2C(=O)C3C4CCC(C4)C3C2=O)cc1[N+](=O)[O-] (configuration not stated)	8.9%	7.7%	-20.0%	3.8%	x	13.7%
CC(CNC(=O)Cn1c(-c2cccs2)cc2cc(Cl)ccc21)c1ccccc1 (configuration not stated)	x	2.5%	-8.9%	-1.8%[59 µM]	x	21.6%
O=C(Nc1ccccc1)Nc1ccc(Oc2ncnc3cc(Cl)ccc23)nc1	16.4%	-0.6%	-14.7%	13.1%[59 µM]	-0.1%	22.4%
COc1cccc(-c2nc(NC(C)C)c3ccccc3n2)c1O	-3.1%	u	50.1µM*	u	-7.9%	-22.5%
COCCN(C(=O)c1cc2c(s1)CCCCC2)c1c(N)n(CC(C)C)c(=O)[nH]c1=O	x	38.3%	-12.2%	0.6%[59 µM]	32.6%	52.4%
CC(CN1CCN(C)CC1)OC(=O)c1ccc(Cl)cc1 (configuration not stated)	13.4%	-6.0%	u	u	1.1%	28.4%
Cc1cccc(CN2CCNC2=O)c1	14.0%	1.4%	4.5%	u	-2.9%	34.7%
CCOc1ccc(Oc2ccc(Cl)cc2NC(=O)C2=COCCO2)cc1	x	0.1%	9.7%	20.3%[0.501 µM]	10.5%	42.9%
CCNc1cc2n(c(=O)n1)CCc1cc(OC)c(OC)cc1-2	9.6%	-2.3%	-17.4%	2.6%	3.5%	14.2%
COc1ccc(N(C(=O)Cc2cccs2)C2C=CS(=O)(=O)C2)cc1 (configuration not stated)	0.0%	u	-25.1%	6.5%	-20.4%	12.5%
Cc1onc(-c2ccccc2Cl)c1C(=O)Nc1nnc(C(C)C)s1	22.9%	5.6%	-23.1%	50.1µM*	5.2%	23.2%
